Measured values from PubChem BioAssay.
Active and inactive are the calls of the source.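 The calls were made as follows, unless noted: active = inhibition above 50%; inactive = the rest.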

Assay: antimalarial activity against Dd2 strain (AID 2302;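 active = growth inhibition above 50% at the single 2 µM test dose, taken to imply half-maximal potency below 2 µM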;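 also: 0% = DMSO untreated growth and 100% = chloroquine plus artemisinin killed control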)
Conditions: P. falciparum Dd2 in RBCs, LDH growth readout, 72 h; at 2 µM; active compounds read high

SMILES | growth inhibition
CNCc1ccc(-c2ccc3ccnc(N)c3c2)cc1 | 98% (active)
COc1ccc(Cc2cccc(C(C(=O)NCc3cc(Cl)cc(Cl)c3)N3CCN(C)CC3)c2)cc1 (centres undefined) | 24% (inactive)
N#Cc1ccc2c(c1)CCN(CCC1CCC(NC(=O)/C=C/c3nc4ccccc4s3)CC1)CC2 (centres undefined) | -2% (inactive)
O=C(NC1CCCCC1)N(Cc1ccc(-c2cccc(CNC3CCCC3)c2)cc1)C1CCN(Cc2ccccc2)CC1 | 59% (active)

Assay: human hepatoma cell viability loss – ATP luminescence, cytotoxicity control for P. falciparum antimalarial project, primary screen (AID 2303);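 also: 0% = DMSO wells and 100% = digitonin-killed cells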
Conditions: HepG2 viability, 24-48 h, at 10 µM, active compounds read high

SMILES | inhibition
CC[C@H](C)CNC(=O)c1cncc(-c2ccc(CNCCOc3ccccc3)cc2)c1 | 7% (inactive)
COc1cccc(NC(=O)Nc2ccc(C)c(-c3ccc(C(=O)Nc4ccncc4)cc3)c2)c1 | 45% (inactive)
CCCNCc1c(O)ccc2c(CNCCC)c(O)ccc12 | 24% (inactive)
Clc1ncnc2ncn(Cc3cccc(Br)c3)c12 | -5% (inactive)
CCN(CC)CCN(Cc1ccc(-c2ccc(C(F)(F)F)cc2)cc1)C(=O)c1ccc(-c2ccc(NC(=O)OC)cc2C)cc1 | 66% (active)
CCNc1cc(C)nc(Nc2ccc(NC(=O)c3ccccc3)cc2)n1 | 41% (inactive)
Cc1cccc2[nH]c(-c3cccc(-c4ccc(C(=O)NCc5ccccc5S(C)(=O)=O)cc4)c3)nc12 | 17% (inactive)
CO/C(=C\C=C\c1cc2cc(Cl)c(Cl)cc2[nH]1)C(=O)NCCCCN1CCN(c2ccccc2OC)CC1 | 55% (active)
COc1ccc(CNC2CCN(C)CC2)cc1-c1cccc(S(=O)(=O)NCc2ccccc2)c1 | 43% (inactive)
O=C(c1cccc(Br)c1)N1CCN(c2ccc([N+](=O)[O-])c(NC3CC3)c2)CC1 | 5% (inactive)
CN(C)CCNc1cc(-c2ccc3ccccc3c2)nc2ccccc12 | 24% (inactive)
CC1(C)N=C(N)N=C(N)C1c1ccc(Cl)cc1 (centres undefined) | 16% (inactive)
CCCCCCCc1c2c(C)c(C(=O)OCC)nc-2cc2n1CC(C)=C2C | 11% (inactive)
COc1ccccc1Oc1c(N(C)S(=O)(=O)c2ccc(C(C)C)cc2)nc(C(F)(F)F)nc1N(C)S(=O)(=O)c1ccc(C(C)C)cc1 | 4% (inactive)
Cc1ccc(CN2CCCN(Cc3cccc(C(=O)Nc4ccc(C(C)(C)C)cc4)c3)CC2)s1 | 31% (inactive)
CCN(CC)C(=NCCCCCCN=C(NC(N)=NCc1ccc(Cl)cc1Cl)N(CC)CC)NC(N)=NCc1ccc(Cl)cc1Cl | 16% (inactive)
CCCNCc1ccc(-c2ccc(CN(Cc3cccs3)C(=O)C3CCN(C)CC3)cc2)nc1 | 10% (inactive)
O=C(Nc1cccc(-c2cccc(-c3nc4ccc(C(F)(F)F)cc4[nH]3)c2)c1)c1ccncc1 | 52% (active)
CN(C)CCNC(=O)c1cccc(-c2cnc3ccc(NCc4ccc(Cl)c(Cl)c4)nn23)c1 | 31% (inactive)
CC(C)(C)S[C@H]1S[C@H](SC(C)(C)C)[C@@H](OC(=O)c2ccccc2)C(OC(=O)c2ccccc2)[C@H]1OC(=O)c1ccccc1 (some centres undefined) | -2% (inactive)

SMILES | inhibition
COC(=O)Cn1c(C2CCN(CC3CCN(C(=O)/C=C/c4ccc(Cl)c(Cl)c4)CC3)CC2)nc2ccccc21 | 19% (inactive)
N#CCCN1CCN(Cc2cccc(-c3ccc(-c4nc5ccccc5[nH]4)s3)c2)CC1 | 48% (inactive)
COc1ccc(-c2cccc(NC(=O)c3ccc(Cl)cc3)c2)cc1CN1CCNCC1 | 52% (active)
CCCCCCOc1ccc(C(=O)N(Cc2ccccc2)c2c(-c3ccccc3)nc3cc(C)ccn23)cc1 | -8% (inactive)
Fc1cccc(COc2ccc(-n3ccc4c(NCCCn5ccnc5)ncnc43)cc2Cl)n1 | 14% (inactive)
COc1ccc(O)c(C(=O)c2cc(C(=O)NC3CCCCC3)c(=O)n(C3CCCCC3)c2)c1 | 8% (inactive)
Cc1ccc(N(CCC(=N)N)Cc2ccccc2)cc1 | 6% (inactive)
CC(C)Oc1ccccc1-c1csc(C(=O)NCC2CCN(Cc3ccc(C(C)(C)C)cc3)C2)c1 (centres undefined) | 59% (active)
O=C1COc2ccc(CNC3CCC(O)(CCc4ccnc5cc6c(cc45)OCCO6)CC3)nc2N1 (centres undefined) | -5% (inactive)
C#CCCC(=O)Nc1cccc(-c2cccc(-c3nc4ccc(C(F)(F)F)cc4[nH]3)c2)c1 | 14% (inactive)
CC(=O)Oc1ccc(C(=O)Oc2ccccc2C#CC#N)cc1OC(C)=O | 23% (inactive)
Cc1[nH]c(C)c(-c2ccc(-c3cccc(OC(F)(F)F)c3)nc2)c(=O)c1Cl | 30% (inactive)
FC(F)(F)c1ccc2nc(-c3ccc(-c4ccc(CNCCN5CCNCC5)cc4)s3)[nH]c2c1 | 17% (inactive)
CCCCCCP(=O)(COc1ccc(CCN(CC(O)COc2cccc3[nH]c(C(N)=O)cc23)CC(O)COc2cccc3[nH]c(C(N)=O)cc23)cc1)OCCCC (centres undefined) | -10% (inactive)
C[C@@H]1CN(c2cnn(C/C=C/c3ccc(NC(=O)c4ccc(Cl)cc4)cc3)c(=O)c2Cl)C[C@H](C)N1 | 25% (inactive)
Cc1noc(C)c1-c1cccc(CNCc2cccc(-c3cccc(-c4nc5c(C)cccc5[nH]4)c3)c2)c1 | 15% (inactive)
CNCc1ccc(-c2ccc3ccnc(N)c3c2)cc1 | 46% (inactive)
COc1ccc(Cc2cccc(C(C(=O)NCc3cc(Cl)cc(Cl)c3)N3CCN(C)CC3)c2)cc1 (centres undefined) | 8% (inactive)
N#Cc1ccc2c(c1)CCN(CCC1CCC(NC(=O)/C=C/c3nc4ccccc4s3)CC1)CC2 (centres undefined) | 6% (inactive)
O=C(NC1CCCCC1)N(Cc1ccc(-c2cccc(CNC3CCCC3)c2)cc1)C1CCN(Cc2ccccc2)CC1 | 52% (active)
